Only some compounds are listed: those with a hit (about 0.7% of all), similar ones and a draw of the others.
HePTP inh: human HePTP phosphatase inhibition; P35236; recombinant HePTP phosphatase activity, OD absorbance; inhibition, % at 20 µM; 110,000 compounds, 0.64% hits; AID 521; in the data active = inhibition above about 50%;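 note: plate controls were vehicle for no effect and reference inhibitor for full effect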
Target sequence (P35236 whole entry, looked up): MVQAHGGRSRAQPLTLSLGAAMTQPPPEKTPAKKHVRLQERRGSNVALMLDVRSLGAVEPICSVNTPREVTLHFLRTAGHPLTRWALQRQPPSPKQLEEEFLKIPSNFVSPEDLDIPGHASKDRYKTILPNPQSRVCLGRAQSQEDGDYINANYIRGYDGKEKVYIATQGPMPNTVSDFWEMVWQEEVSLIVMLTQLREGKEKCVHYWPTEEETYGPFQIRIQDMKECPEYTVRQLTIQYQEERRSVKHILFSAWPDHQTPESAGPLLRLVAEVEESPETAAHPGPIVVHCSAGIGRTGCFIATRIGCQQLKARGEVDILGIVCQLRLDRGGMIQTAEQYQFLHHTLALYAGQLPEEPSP
Cdc25B block: human M-phase inducer phosphatase 2 inhibition. recombinant Cdc25B, OMFP fluorescence Ex485/Em525. inhibition, %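 (compounds tested at 10 µM final in the well)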. 65,000 compounds, 0.1% hits; in the data active = inhibition above about 50%
MKP-1 inh: inhibitors of human MKP-1 phosphatase | AID 374 | inhibition, %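 (compounds tested at a single concentration somewhere between 10 and 100 µM)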 | P28562 | recombinant MKP-1, OMFP hydrolysis fluorescence | 65,000 compounds, 0.15% hits;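 active = inhibition above about 50%, limit read from the data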;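 note: 0% = DMSO max control wells and 100% = wells with enzyme stopped by NaOH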
* = called active by the depositor.

CC(C)(C)c1ccc2[nH]c3c(c2c1)CCC/C3=N\O was read as HePTP inh -5.
Screening C[C@@H]1O[C@@H](Nc2cccc3ccccc23)[C@H](O)[C@H](O)[C@H]1O returned HePTP inh 0.
Screening O=C(O)C1Nc2c(C(=O)N3CCCC3)cccc2C2C=CCC12 (configuration not stated) returned HePTP inh 94*.
O=C1NC(=S)N/C1=C/c1ccc(OCc2cccc(C(=O)O)c2)cc1 was read as HePTP inh 103*.
For O=C(NC(=S)NC1CCSC1=O)c1ccco1 (configuration not stated) the results were HePTP inh 103*.
Screening O=C(Nc1cccnc1)c1ccc(CN(c2ccccc2)S(=O)(=O)c2ccccc2)cc1 returned HePTP inh 104*.
Screening Cc1ccc(N2NC(=O)/C(=C\c3ccco3)C2=O)cc1C returned HePTP inh -8.
O=C(O)c1cn(-c2ccccc2)nc1-c1ccc(Br)cc1 was read as HePTP inh -5.
`COc1ccc(Oc2ccc3[nH]c4c(c3c2)CCC/C4=N/O)cc1` gave HePTP inh -16.
For O=C(Nc1ccccn1)c1ccc(CN(c2ccccc2)S(=O)(=O)c2ccccc2)cc1 the results were HePTP inh 12.
`CCc1ccc(/C=C2/Sc3ccccc3C2=O)cc1[N+](=O)[O-]` gave HePTP inh 34.
For O=C1N=C(N2CCOCC2)S/C1=C\c1ccc(O)cc1 the results were HePTP inh -1.
COc1ccc(OC)c(NC(=S)NC(NC(=O)c2ccccc2Cl)C(Cl)(Cl)Cl)c1 (configuration not stated) was read as HePTP inh 104*.
Oc1cccc(C=Nc2ccccc2O)c1 was read as HePTP inh -16.
For CCOc1ccccc1/C=C1/C(=O)NN(c2ccc(C)c(C)c2)C1=O the results were HePTP inh -5.
`COc1cccc(Oc2ccc(N)cn2)c1` gave HePTP inh -4, Cdc25B block -11 and MKP-1 inh -4.
`CCOc1cccc(=[O+]CC)c2c(C)oc(C)c12` gave HePTP inh 102*.
`CCc1cc(C)cc(OCCn2cc(/C=C3/SC(=S)NC3=O)c3ccccc32)c1` gave HePTP inh 2.
Screening COc1ccc(Cl)cc1C(=O)Nc1ccc(I)cc1Cl returned HePTP inh 1.
COc1cccc2c1NC(c1ccccc1Cl)C1CC=CC21 (configuration not stated) was read as HePTP inh -6.
CC1=NN(C(=N)c2ccccc2)C(C)(O)C1 (configuration not stated) was read as HePTP inh 0.
Cc1cccn2c(=O)c3cc(C(=O)Nc4ccc(N(C)C)cc4)n(C)c3nc12 was read as HePTP inh 7, Cdc25B block 5 and MKP-1 inh 13.
Screening COc1cc(/C=C2\C(=O)N(c3ccc(S(N)(=O)=O)cc3)N=C2C)cc(Br)c1OCc1ccccc1 returned HePTP inh 6.
For Cc1c(Cl)ccc2c1NC(C(=O)O)C1CC=CC21 (configuration not stated) the results were HePTP inh 103*.
`CC1=C(C(=O)OCC2CCCO2)C(c2ccccc2Br)NC(=O)N1` (configuration not stated) gave HePTP inh 6.
For Nc1c2c3c(c(Cl)ccc3[nH]c1=O)C(=O)c1ccccc1-2 the results were HePTP inh 103*.
`O=C(Nc1cccc(Cl)c1)c1cccc(NC(=S)Nc2ccc(F)cc2)c1` gave HePTP inh 104*.
`O=C(COc1ccc(Br)cc1)Nc1ccc2oc(-c3ccccc3F)nc2c1` gave HePTP inh 5.
CCOC(=O)COc1ccc(Br)cc1/C=C1/C(=O)NN(c2cccc(Cl)c2)C1=O was read as HePTP inh -14.
COc1cccc(C(=O)NC(NC(=S)Nc2cc(OC)ccc2OC)C(Cl)(Cl)Cl)c1 (configuration not stated) was read as HePTP inh -2.
Screening CCOc1ccc(C(=O)Nc2ccc(OC(F)(F)F)cc2)cc1Br returned HePTP inh 8.
Screening COc1cc(F)ccc1S(=O)(=O)n1cnc2cc([N+](=O)[O-])ccc21 returned HePTP inh -6.
CC1CCc2c(sc(NC(=O)c3cccc(C(=O)O)c3)c2C(N)=O)C1 (configuration not stated) was read as HePTP inh 103*.
`COc1ccc(CC(=O)Nc2ccc(-c3nc4ccccc4o3)c(O)c2)cc1OC` gave HePTP inh 89*.
`O=C(CN1C(=O)/C(=C\c2ccccc2F)SC1=S)Nc1cccc(C(=O)O)c1` gave HePTP inh 8.
Screening O=C1NC(=S)S/C1=C/c1ccc(-c2ccc(C(=O)O)c(Cl)c2)o1 returned HePTP inh 6.
For COc1ccc(N2C(=O)NC(=O)/C(=C/c3cc(Cl)c(OCCOc4ccccc4)c(OC)c3)C2=O)cc1 the results were HePTP inh 7.
